This is part of a sample that, as a whole, favours compounds with a hit. Of some 79,000 tested, about 15% had one in any assay. A number with no mark means an inactive call. The source made the active and inactive calls. No stated cut-off is given here; in the data, active means growth inhibition above about 70%; inactive means the rest.
Assays:
[1] = NCI Yeast Anticancer Drug Screen. Data for the rad50 strain (AID 155);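 further: 0% = growth of vehicle-only cultures of the same strain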; conditions: S. cerevisiae rad50 strain growth inhibition; at 50.0 µM; active compounds read high
Outline: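 Yeast carrying a defined DNA repair defect were exposed to test compounds, and growth was compared with vehicle-treated controls to give percent inhibition.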

[2] = NCI Yeast Anticancer Drug Screen. Data for the mec2-1 strain (AID 157); conditions: S. cerevisiae mec2-1 strain, at 50.0 µM, active compounds read high
Outline: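 Yeast mec2-1 mutant treated with compound. Readout: growth inhibition vs vehicle controls.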

[3] = NCI Yeast Anticancer Drug Screen. Data for the sgs1 mgt1 strain (AID 161);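 further: 0% = growth of cultures given vehicle only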; conditions: S. cerevisiae sgs1 mgt1 strain, at 50.0 µM, active compounds read high
Outline: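 Inhibition of yeast growth, normalised to vehicle-treated controls, is reported for a strain bearing genetic alterations in DNA damage repair.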

[4] = NCI Yeast Anticancer Drug Screen. Data for the cln2 rad14 strain (AID 165);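 further: 0% = growth equal to vehicle treated cultures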; conditions: S. cerevisiae cln2 rad14 strain, at 50.0 µM, active compounds read high
Outline: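 cln2 rad14 yeast strain; compound exposure; growth inhibition read vs vehicle controls.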

[5] = NCI Yeast Anticancer Drug Screen. Data for the bub3 strain (AID 167); conditions: S. cerevisiae bub3 mutant strain, at 50.0 µM, active compounds read high
Outline: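 Compounds were applied to a genetically altered yeast strain carrying a cell-cycle control defect. Growth inhibition was scored against vehicle-treated controls.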

[6] = NCI Yeast Anticancer Drug Screen. Data for the mlh1 rad18 strain (AID 175); conditions: S. cerevisiae mlh1 rad18 strain growth inhibition; at 50.0 µM; active compounds read high
Outline: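 Yeast w/ defined DNA-repair lesions; compound exposure; growth vs vehicle controls → % inhibition.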

Structure (SMILES)	growth inhibition [1]	growth inhibition [2]	growth inhibition [3]	growth inhibition [4]	growth inhibition [5]	growth inhibition [6]
CN(CCSCC(N)C(=O)O)CCSCC(N)C(=O)O (centres undefined)	5%	11.2%	0.7%	29.4%	-58%	28.6%
CCCCCCNC(=O)NC	-2.3%	-11.5%	-16.8%	-36.2%	-21.1%	-7.05%
CC(=O)C1=CCC(C(C)C)C1 (centres undefined)	4.2%	-0.9%	-1.2%	-1.3%	17.1%	2%
CCN(CC)c1cc2c(cc1Br)-c1ccccc1C2=O	4%	-2.9%	5.7%	52.2%	7.95%	36%
c1ccc2cc(-c3csc4ccccc34)ccc2c1	12.8%	-16.4%	17.1%	-8.05%	15.4%	9.15%
Cn1c(/N=C(/N)N=C(N)N)cc(=O)n(C)c1=O	12.8%	5.45%	20.3%	34.7%	29.6%	21.8%
CC(O)CCNC(=O)c1ccccc1 (centres undefined)	-10.4%	-16.2%	-11.3%	-25.8%	-13.3%	-5%
CC1CCC(O)CC1C (centres undefined)	-17.9%	-24.6%	-57%	27.2%	-33.6%	-10.1%
CCOC(=O)C(=CC(C)(C)C)C(=O)OCC	3.9%	19.1%	2.8%	14.8%	21.1%	10%
CC(C)C1CCC(O)CC1 (centres undefined)	-14.5%	1.9%	-3.55%	-32.2%	10.3%	9.05%
CCCCCCCCCCCCCCCCCCn1cnc2c(=S)nc[nH]c21	-37.5%	-2.2%	-0.75%	-20.5%	0.5%	-34.1%
Cc1cn(C2CC(O)C(CO)O2)c(=O)nc1NCC12CC3CC(CC(C3)C1)C2 (centres undefined)	-1.7%	11.8%	-1.1%	-1.1%	-0.8%	-2.25%
CC(C)=CCc1c(O)ccc2ccc(=O)oc12	21.6%	20.1%	10.2%	17.9%	7.3%	29.4%
C1=N/C=C\C=C/c2ccc[n+](CCCCC[n+]3ccccc3-c3ccccn3)c21	81.5% (active)	63.5%	86.8% (active)	63.1%	36.7%	75.2% (active)
CC(=O)OCCC12CCC(CC1Cl)C2(C)C (centres undefined)	-1.45%	-9.7%	9.85%	24.7%	-3.05%	-3.55%
O=C(N/N=C(\C1=Nc2ccc(Cl)cc2NC1O)C(O)/C=C/c1ccccc1)c1ccncc1 (centres undefined)	17.6%	3.95%	-8.8%	-20.7%	-4%	7.7%
CCN(C(=N)C#N)c1ccccc1	29.8%	13.2%	10.1%	24.4%	29.9%	27.1%
CCC(Nc1nncs1)Nc1nncs1	-21.9%	22.6%	2.2%	-20.9%	2.95%	-3%
CCCCn1c(CCC)nc([N+](=O)[O-])c1Sc1ncn[nH]1	-4.15%	6.15%	-28.4%	-1%	-20.2%	8.6%
C[C@H](C(O)CC(=O)C(C)(C)O)[C@H]1CC[C@@]2(C)[C@@H]3CC[C@H]4C(C)(C)[C@@H](OC5OC(COC6OC(CO)C(O)C(O)C6O)C(O)C(O)C5O)CC[C@]4(C)C3=CC[C@]12C (some centres undefined)	-12.7%	-19.3%	-20.2%	-0.05%	-23.4%	-75.8%

Structure (SMILES)	growth inhibition [1]	growth inhibition [2]	growth inhibition [3]	growth inhibition [4]	growth inhibition [5]	growth inhibition [6]
CC(C)(O)/C1=C/C=C/CCCCCCCCCC1	13.8%	14.9%	50.1%	5.75%	14.8%	16.9%
Clc1ccc2cc(Cl)c3ccccc3c2c1	-17.4%	-24.4%	-16.4%	-20.9%	4.25%	-0.05%
CC(C)c1ccc(/C=C2\C=Nc3ccccc32)cc1	15.8%	11.7%	28.9%	5.2%	50.7%	20.6%
CC1C(O)CC23COC(=O)C2=CCCC3C1(C)CCC1=CC(=O)OC1 (centres undefined)	-8.6%	-38.9%	-26.2%	-7%	-42%	-20.9%
COc1cc(C(=O)O)c(Br)c(OC)c1OC	-1.55%	20.1%	2.55%	-12.7%	42.9%	1%
CCCC(=O)c1ccc(O)cc1	4.65%	3.45%	-6.2%	-12.6%	4.05%	0.2%
Cc1ccc([N+](=O)[O-])cc1NC(=O)C(=O)Cc1nc2ccc(C(=O)c3ccccc3)cc2[nH]c1=O	-4.7%	-20.7%	-9.05%	11.6%	10.3%	-5.7%
O=C1C2Nc3ccccc3N=C2OC1c1ccc(Cl)c(Cl)c1 (centres undefined)	10.1%	-5.35%	15.7%	7%	-4.8%	24.6%
NNC(=O)c1cccc(C(=O)NN)n1	6.25%	4.9%	8.55%	5.85%	31.1%	15.1%
O=C1C(O)=C(Cl)C(=O)C(OC2=C(Cl)C(=O)C(OC3=C(Cl)C(=O)C(OC4=C(Cl)C(=O)C(Cl)=C(Cl)C4=O)=C(Cl)C3=O)=C(Cl)C2=O)=C1Cl	9.55%	3.5%	-17.3%	-4.3%	-2.35%	22.3%
Cc1cc(S(N)(=O)=O)c(SCc2nc(N)nc(N(C)C)n2)cc1Cl	-30.8%	-22.3%	-20.3%	9.05%	-37.4%	7.8%
O=c1[nH]c(=S)c2ncn(C3OC(CO)C(O)C3O)c2[nH]1 (centres undefined)	-0.5%	-13.7%	-11.1%	4.4%	-1.1%	11.8%
NCS(=O)(=O)O	-12.8%	-23.1%	-18.9%	9.5%	-24.2%	-26.1%
COc1cc([N+](=O)[O-])ccc1NC(=O)c1cccc([N+](=O)[O-])c1C(=O)O	5%	20.6%	42.8%	-9.5%	-16.8%	24.6%
COc1ccccc1Nc1n[nH]c(=S)s1	11.5%	-5.9%	58.5%	16.9%	14.1%	5.05%
CC1=Nc2ccccc2S/C1=C(/C)NN	21.4%	8.55%	0.2%	15.6%	1.8%	0.9%
CN1CCN(C(=S)C(O)(c2ccccc2)c2ccccc2)CC1	1.75%	-1.85%	-2.35%	1.45%	16.1%	-8.6%
Cc1cccc[n+]1CCC(N)=O	-6.55%	-26.8%	-1.85%	5.5%	-15.8%	-6.25%
CO/C(=N\N=C\c1ccccc1F)c1ccncc1	-25.9%	-64.8%	-70.8%	1.7%	-28.6%	-60.6%
